The text below walks through data of PubChem BioAssay (Tox21).

Unmarked numbers belong to inactive results. Inconclusive results are not listed. Calls of active or inactive are those of the source. Unless noted, calls come from the whole dose curve; as a rule, active = well fitted curve in the direction sought with a large enough effect in the repeat runs; inconclusive = weak or mixed curves; inactive = no such curve, though single readings can be large; an effect the other way counts as inactive or inconclusive.

The nature of assay [1]: qHTS assay to test for compound auto fluorescence at 460 nm (blue) in HEK293 cell free culture (AID 720681). An outline of the steps:
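Compounds were added to cell-free DMEM with 10% FBS and fluorescence read directly. The blue channel used 405 nm excitation and 460 nm emission, with triamterene as the reference fluorophore.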

Assay [2] in a line: qHTS assay to test for compound auto fluorescence at 535 nm (green) in HEK293 cell free culture (AID 720682). In outline: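 Each library compound, or DMSO control, is added by pintool to medium alone, comprising DMEM and 10% FBS. Emission at 535 nm following 485 nm excitation is quantified against fluorescein.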
(In general: In qHTS, concentration-response curves come from the screen itself.)

A short description of assay [3]: qHTS assay to test for compound auto fluorescence at 590 nm (red) in HEK293 cell free culture (AID 720683). In outline:
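Cell-free wells of DMEM with 10% FBS received compound, and intrinsic fluorescence was read at excitation/emission 540/590 nm. Values expressed as equivalence to Rose Bengal sodium.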

The nature of assay [4]: qHTS assay to test for compound auto fluorescence at 590 nm (red) in HepG2 cell free culture (AID 720684). An outline of the steps:
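Rose Bengal sodium served as the reference for red signal. Test compounds were dispensed into serum-containing MEM (10% FBS) without cells, and plates were read at 540/590 nm.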

Assay [5] can be described thus: qHTS assay to test for compound auto fluorescence at 460 nm (blue) in HepG2 cell free culture (AID 720685). In outline: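 Cell-free plates of MEM plus 10% FBS received 23 nL compound or DMSO vehicle; blue-channel (405/460 nm) intensity scored against triamterene as reference fluorophore.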
The nature of assay [6]: qHTS assay to test for compound auto fluorescence at 535 nm (green) in HepG2 cell free culture (AID 720686).
A short description of assay [7]: qHTS assay to test for compound auto fluorescence at 460 nm (blue) in HepG2 cells (AID 720687). In outline:
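HepG2 cells in MEM with 10% FBS, attached overnight at 37 C, were exposed to compound or DMSO for 1 hr at 37 C, 5% CO2. Blue fluorescence was read at 405/460 nm, with triamterene as reference fluorophore.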

The nature of assay [8]: qHTS assay to identify small molecule antagonists of the glucocorticoid receptor (GR) signaling pathway - cell viability counter screen (AID 720693). Note: nearly all actives have a fitted effect of over 55% in size.
A short description of assay [9]: qHTS assay to identify small molecule antagonists of the androgen receptor (AR) signaling pathway - cell viability counter screen (AID 743033; note: nearly all actives have a fitted effect of over 45% in size).
Assay [10] in a line: qHTS assay to identify small molecule antagonists of the androgen receptor (AR) signaling pathway using the MDA cell line - cell viability counter screen (AID 743041; note: nearly all actives have a fitted effect of over 45% in size). An outline of the steps:
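Cytotoxicity counter screen: MDA-kb2 AR-luc cells, compound + R1881, 16 h, 37C, 0% CO2; CellTiter-Fluor added at 15.5 h, fluorescence read after 30 min.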

The nature of assay [11]: qHTS assay for identifying genotoxic compounds that show differential cytotoxicity against isogenic chicken DT40 cell lines with known DNA damage response pathways - wild type cell line (AID 743012). Note: nearly all actives have a fitted effect of over 60% in size. Note: potency is the fitted concentration of half-maximal effect. An outline of the steps:
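CellTiter-Glo luminescence readout of viability in wild type DT40 cells after 40 h compound exposure at 37 C/5% CO2; 300 cells/well; reagent incubated 30 min at room temperature before reading.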

The nature of assay [12]: qHTS assay for identifying genotoxic compounds that show differential cytotoxicity against isogenic chicken DT40 cell lines with known DNA damage response pathways - Rev3 mutant cell line (AID 743014). Note: nearly all actives have a fitted effect of over 55% in size.
A short description of assay [13]: qHTS assay for identifying genotoxic compounds that show differential cytotoxicity against isogenic chicken DT40 cell lines with known DNA damage response pathways - Rad54/Ku70 mutant cell line (AID 743015). Note: nearly all actives have a fitted effect of over 60% in size. Note: potency is the fitted concentration of half-maximal effect.
In assay [14] the target is Glucocorticoid receptor (Homo sapiens) (UniProt P04150). Nature of the assay: qHTS assay to identify small molecule agonists of the glucocorticoid receptor (GR) signaling pathway (AID 720691; active = well fitted activation curve with a large enough effect in the signal ratio in the repeat runs, not every such curve was filed as active; the % refers to the signal ratio). An outline of the steps:
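HeLa GR-bla reporter line; cells pre-incubated 4 h, compound in DMSO 18 h at 37 C; LiveBLAzer B/G FRET substrate 2 h RT; fluorescence intensity read-out.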

For assay [15] the target is unchanged. Nature of the assay: qHTS assay to identify small molecule antagonists of the glucocorticoid receptor (GR) signaling pathway (AID 720692; active = well fitted inhibition curve with a large enough effect in the signal ratio in the repeat runs, not every such curve was filed as active; the % refers to the signal ratio). In outline: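 Read-out: beta-lactamase FRET substrate fluorescence, 2 h at room temperature, in HeLa cells stably carrying a GRE-driven bla reporter. Compounds were co-incubated with 5 nM dexamethasone agonist (final) for 18 h at 37 C.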

Assay [16] concerns the target Androgen receptor (Homo sapiens) (UniProt P10275). Put plainly: qHTS assay to identify small molecule antagonists of the androgen receptor (AR) signaling pathway (AID 743035; active = well fitted inhibition curve with a large enough effect in the signal ratio in the repeat runs, not every such curve was filed as active; the % refers to the signal ratio). In outline: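 AR-bla HEK293 reporter cells; 4 h settle at 37C/5% CO2; compound + R1881 agonist, 16 h at 37C; LiveBLAzer B/G FRET substrate 2 h RT; fluorescence intensity read. qHTS format.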

Assay [17] has the same target. Nature of the assay: qHTS assay to identify small molecule agonists of the androgen receptor (AR) signaling pathway (AID 743036; active = well fitted activation curve with a large enough effect in the signal ratio in the repeat runs, with a control signal flat, not every such curve was filed as active; the % refers to the signal ratio). An outline of the steps:
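Following a 4 h settling period, AR-UAS-bla HEK293 cells were dosed with compounds for 16 h at 37C. A 2 h room-temperature incubation with LiveBLAzer B/G FRET substrate preceded the fluorescence measurement.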

The target is the same in assay [18]. Put plainly: qHTS assay to identify small molecule agonists of the androgen receptor (AR) signaling pathway using the MDA cell line (AID 743040; note: nearly all actives have a fitted effect of over 20% in size). In outline: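 Luciferase read-out, ONE-Glo, 30 min RT. Cells: MDA-kb2 AR-luc, MMTV promoter with AR and GR response elements. Compound exposure 16 h, 37C, 0% CO2, after 5 h pre-incubation. qHTS agonist mode.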
Assay [19] shares this target. Put plainly: qHTS assay to identify small molecule antagonists of the androgen receptor (AR) signaling pathway using the MDA cell line (AID 743042; note: nearly all actives have a fitted effect of over 55% in size). An outline of the steps:
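MDA-kb2 breast carcinoma cells carrying MMTV-luciferase (AR/GR responsive) were co-treated with compounds and the agonist R1881 for 16 h at 37C. Inhibition read as ONE-Glo luminescence; CellTiter-Fluor fluorescence measured in parallel for cytotoxicity.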
% is set by controls: 0 for no effect and ±100 for the full control effect.

Chain of Androgen receptor (Homo sapiens) (P10275 whole entry, looked up): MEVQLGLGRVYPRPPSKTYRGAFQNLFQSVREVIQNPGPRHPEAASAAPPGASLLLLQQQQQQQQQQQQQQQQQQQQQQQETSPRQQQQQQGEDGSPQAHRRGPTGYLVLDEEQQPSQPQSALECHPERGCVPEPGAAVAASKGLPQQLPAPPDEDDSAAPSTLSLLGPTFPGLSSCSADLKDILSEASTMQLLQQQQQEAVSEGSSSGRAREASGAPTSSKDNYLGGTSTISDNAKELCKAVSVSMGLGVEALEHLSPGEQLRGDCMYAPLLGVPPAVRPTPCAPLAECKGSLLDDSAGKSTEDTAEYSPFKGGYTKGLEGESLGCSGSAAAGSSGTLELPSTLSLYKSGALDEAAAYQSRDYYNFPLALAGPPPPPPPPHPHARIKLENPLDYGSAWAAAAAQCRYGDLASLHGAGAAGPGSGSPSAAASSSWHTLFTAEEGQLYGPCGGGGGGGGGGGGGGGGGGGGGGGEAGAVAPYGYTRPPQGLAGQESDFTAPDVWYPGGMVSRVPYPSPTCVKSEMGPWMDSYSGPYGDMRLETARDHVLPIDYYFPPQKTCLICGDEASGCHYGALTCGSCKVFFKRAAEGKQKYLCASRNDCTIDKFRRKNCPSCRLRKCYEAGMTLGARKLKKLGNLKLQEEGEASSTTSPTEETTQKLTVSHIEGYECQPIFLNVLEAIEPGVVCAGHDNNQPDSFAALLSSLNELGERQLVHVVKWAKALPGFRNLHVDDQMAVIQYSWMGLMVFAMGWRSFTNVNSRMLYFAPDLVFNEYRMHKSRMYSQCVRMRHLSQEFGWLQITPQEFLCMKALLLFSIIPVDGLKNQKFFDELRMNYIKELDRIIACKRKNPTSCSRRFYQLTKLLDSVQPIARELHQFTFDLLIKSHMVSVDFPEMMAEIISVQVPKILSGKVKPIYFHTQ
Chain of Glucocorticoid receptor (Homo sapiens) (P04150 whole entry, looked up): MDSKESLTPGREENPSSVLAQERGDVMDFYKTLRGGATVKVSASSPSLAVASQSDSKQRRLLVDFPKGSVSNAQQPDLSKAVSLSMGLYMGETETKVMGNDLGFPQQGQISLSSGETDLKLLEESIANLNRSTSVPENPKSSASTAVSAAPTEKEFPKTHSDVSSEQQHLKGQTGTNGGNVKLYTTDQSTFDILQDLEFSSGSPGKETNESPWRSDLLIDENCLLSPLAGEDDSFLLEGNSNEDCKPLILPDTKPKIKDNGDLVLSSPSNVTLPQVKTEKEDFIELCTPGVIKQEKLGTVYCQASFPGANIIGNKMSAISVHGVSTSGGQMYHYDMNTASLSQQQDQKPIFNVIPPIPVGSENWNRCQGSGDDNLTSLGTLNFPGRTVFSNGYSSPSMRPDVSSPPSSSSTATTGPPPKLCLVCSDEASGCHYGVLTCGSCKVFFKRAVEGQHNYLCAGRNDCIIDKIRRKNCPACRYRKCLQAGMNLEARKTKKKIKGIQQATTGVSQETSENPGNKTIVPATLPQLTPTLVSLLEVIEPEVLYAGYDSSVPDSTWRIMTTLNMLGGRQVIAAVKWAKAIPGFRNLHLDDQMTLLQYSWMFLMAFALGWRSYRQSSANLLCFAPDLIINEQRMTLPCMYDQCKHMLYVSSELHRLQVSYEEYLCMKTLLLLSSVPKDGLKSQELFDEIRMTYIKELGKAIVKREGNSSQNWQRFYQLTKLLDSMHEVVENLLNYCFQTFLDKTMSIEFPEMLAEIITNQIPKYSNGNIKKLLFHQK

For `CCCCCCCCCCCCN(CCCCCCCCCCCC)CCCCCCCCCCCC`, the result in assay [1], in assay [2], in [3], in assay [4], in assay [5] and in assay [6] was inactive. For the same compound, the compound was called inactive in assay [7] and in [8]. Further, the Potency entry in assay [9] and in assay [10] was “inactive” throughout.

For `CC(=O)N(CC(O)CO)c1c(I)c(C(=O)NCCO)c(I)c(C(=O)NCC(O)CO)c1I` (stereo not drawn), the outcome in assay [1], in [2], in assay [3], in [4], in assay [5] and in assay [6] was inactive. The call in assay [7] and in assay [8] was inactive. Further, the Potency result in [11], in assay [12], in assay [13], in assay [9] and in assay [10] was “inactive” throughout.

Consider `CCOC(=O)Nc1ccc(NCc2ccc(F)cc2)nc1N`, for which the compound was called inactive in assay [2], in assay [3], in assay [4], in [6] and in assay [8]. The Potency entry in assay [14], in assay [15], in assay [12], in assay [9] and in [10] was “inactive” each time. Moreover, the Potency in [11] was 26.6 µM (active).

Turning to `CCCCOCCOCCOCc1cc2c(cc1CCC)OCO2`, the outcome in assay [1], in [2], in [3], in assay [4], in [5] and in assay [6] was inactive. Further, the outcome in [7], in assay [8], in assay [16] and in assay [17] was inactive. The Potency is 24.6 µM (active) in [11] and 34.7 µM (active) in [13]. Moreover, the Potency result in assay [12], in assay [9], in assay [18], in assay [10] and in [19] was “inactive” each time.

As for `CCCCC/C=C\CCC=O`, the call in [1], in [2], in [3], in [4], in [5] and in [6] was inactive. In addition, the call in assay [7], in assay [8] and in assay [16] was inactive. Moreover, the Potency result in assay [14], in assay [15], in [11], in assay [12], in assay [13] and in assay [9] was “inactive” in each case. Besides, the Potency result in assay [10] was “inactive”.

Regarding `CCO[Si](CCC1CCC2OC2C1)(OCC)OCC` (stereo not drawn), the compound was called inactive in assay [1], in [2], in assay [3], in assay [4], in assay [5] and in assay [6]. Moreover, the compound was classed as inactive in [7] and in assay [8]. In addition, the Potency entry in assay [14], in assay [15], in assay [11], in assay [12], in [13] and in assay [9] was “inactive” throughout. Moreover, in [10], the Potency result was “inactive”.

For `c1ccc([C@H]2CN3CCSC3=N2)cc1`, the call in assay [1], in assay [2], in assay [4], in [5], in [6] and in assay [7] was inactive. Besides, in [8], the call was inactive. The Potency result in assay [14], in [9] and in assay [10] was “inactive” throughout.

Regarding `CC1(C)CO[C@@H](CC(=O)O)CN1`, the compound was classed as inactive in [1], in [2], in [3], in [4], in [5] and in assay [6]. In addition, the call in assay [7] and in assay [8] was inactive. The Potency entry in [14], in [11], in [12], in assay [9] and in assay [10] was “inactive” each time.

For `CCC(C)S` (stereo not drawn), the fluorescence, % of fluorescent control in assay [1] is 0.0638% [at 3.72 µM]; in assay [3], -0.0589% [at 3.72 µM]; in assay [5] it was -0.0422% [at 3.72 µM]; in assay [7], -0.0637% [at 3.72 µM]. Further, the activity change in [2] is -0.0524% [at 3.72 µM]. The fluorescence, % of Rose Bengal in assay [4] was -0.203% [at 3.72 µM]. The fluorescence, % of fluorescein control in assay [6] is 0.0002% [at 3.72 µM]. Further, the activation in [14] is -0.406% [at 3.1 µM]. For the same compound, the activity change, negative = inhibition in assay [15] was 1.31% [at 3.15 µM]. The viability change, negative = cytotoxic in assay [8] was -1.32% [at 3.15 µM]; in assay [10] it was 8.95% [at 3.79 µM]. The results for the activity change, negative = cytotoxicity in assay [11], in [13] and in [9] were 25.1% [at 3.82 µM], 19.5% [at 3.83 µM] and 6.76% [at 3.15 µM], respectively. For the same compound, the activity, negative = cytotoxicity in assay [12] was -7.66% [at 3.82 µM].

As to `C[C@@H]1CCN(C(=O)[C@H](CCCN=C(N)N)NS(=O)(=O)c2cccc3c2NC[C@H](C)C3)[C@@H](C(=O)O)C1`, the outcome in [1], in assay [2], in [3], in assay [4], in assay [5] and in assay [6] was inactive. The compound was classed as inactive in assay [7] and in assay [8]. For the same compound, the Potency result in assay [11], in assay [12], in assay [13], in assay [9] and in assay [10] was “inactive” each time.
